Hit rate of the full screen: of about 340,000 compounds, about 1,000 (0.29%) were called active. Cut-off read from the data, not from the text of the source: inconclusive = inhibition above about 29% without an active follow-up result; inactive = below that. Not all results are given here. Measured potencies and affinities stand elsewhere.
Target: Genome polyprotein (Dengue virus type 2 (strain 16681-PDK53)) (UniProt P29991)
Assay: flavivirus cap methylation enzyme inhibition – biochemical, confirmation dose response, primary screen (AID 588689)
Conditions: Dengue-2 NS5 methyltransferase capping enzyme assay, at 25 µM, stronger effect = higher value
[1] = measured here: pilot screen replicate inhibition

| Structure (SMILES) | inhibition | inhibition [1] [%] |
| --- | --- | --- |
| CC(C)(C)c1ccc(C2(C)NC(=O)N(CC(=O)c3ccc[nH]3)C2=O)cc1 (centres undefined) | -2.04% (inactive) | – |
| CC(OC(=O)c1cccc(-n2cnnn2)c1)c1nc2ccccc2c(=O)[nH]1 (centres undefined) | -3.65% (inactive) | – |
| CC(=O)OCC1=C(C(=O)O)N2C(=O)[C@@H](NC(=O)Cc3ccccc3)[C@H]2SC1 | -1.45% (inactive) | – |
| CC(=O)OCC1=C(C(=O)O)N2C(=O)C(NC(=O)CCn3nc(C)c(Cl)c3C)C2SC1 (centres undefined) | 0.78% (inactive) | – |
| O=C(O)c1cccc(NC(=O)c2ccc3c(c2)C(=O)N(Cc2ccco2)C3=O)c1 | -0.72% (inactive) | – |
| O=C(O)COc1ccccc1/C=C1\SC(=O)N(Cc2ccc(F)cc2)C1=O | 8.1% (inactive) | – |
| O=C1NC(=O)/C(=C\c2ccccc2OCc2ccccc2)S1 | -0.78% (inactive) | – |
| CN1C(=O)/C(=C\c2ccccc2OCc2ccccc2)SC1=S | -2.61% (inactive) | – |
| O=C(O)CCCN1C(=O)/C(=C\c2ccco2)SC1=S | 47.7% (inactive) | – |
| O=C1NC(=O)/C(=C/c2ccccc2OCc2ccccc2)S1 | 11.6% (inactive) | – |
| O=C(O)CCCCN1C(=O)/C(=C\c2ccc(OCc3ccccc3)c(OCc3ccccc3)c2)SC1=S | 6.5% (inactive) | – |
| Cc1nn(-c2ccccc2)c(Cl)c1/C=C1\C(=O)N(C)C(=S)N1C | -12.7% (inactive) | – |
| Cc1nn(-c2ccccc2)c(Cl)c1/C=C1\SC(=S)N(C)C1=O | 4.37% (inactive) | – |
| CC(Oc1ccccc1)C(=O)N=C1SC2CS(=O)(=O)CC2N1Cc1ccccc1 (centres undefined) | 0% (inactive) | – |
| Cc1nc(-c2ccccc2)sc1C(=O)Nc1ccccc1F | 0% (inactive) | – |
| CCOC(=O)N1CCN(C(=O)c2cn(CC)c3ccc(S(=O)(=O)N(C)C4CCCCC4)cc3c2=O)CC1 | 2.95% (inactive) | – |
| O=C(NO)C1CC2C=CC1C2 (centres undefined) | -6.15% (inactive) | – |
| CCn1ccc2c(OCC(=O)NCCc3ccc(OC)c(OC)c3)cccc2c1=O | -3.6% (inactive) | – |
| CN1C(=O)S/C(=C/c2ccccc2OCc2ccc(C(=O)O)cc2)C1=O | 5.16% (inactive) | – |
| CC(=C\c1ccccc1)/C=C1/SC(=S)N(CCC(=O)O)C1=O | 11.1% (inactive) | – |
| CC(=C\c1ccccc1)/C=C1/SC(=S)N(CCCC(=O)O)C1=O | 19% (inactive) | – |
| CCOc1ccccc1C=C1SC(=S)N(CC)C1=O | 6.98% (inactive) | – |

| Structure (SMILES) | inhibition | inhibition [1] [%] |
| --- | --- | --- |
| O=C(Nc1cccc(C(=O)O)c1)/C(=C\c1ccccc1)NC(=O)c1ccccc1Cl | -2.05% (inactive) | – |
| O=C1CCc2cc(S(=O)(=O)NCCc3ccc(Cl)cc3)cc3c2N1CC3 | 3.62% (inactive) | – |
| O=S(=O)(c1cccc2cccc(Cl)c12)N1CCCC1 | -4.68% (inactive) | – |
| O=C(CCC1CCCN(C(=O)CCC(F)(F)F)C1)NCc1ccc(F)c(F)c1 (centres undefined) | -0.74% (inactive) | – |
| O=C(COC(=O)c1ccco1)NCc1ccccc1Cl | 3.03% (inactive) | – |
| Nc1ccc(S(=O)(=O)c2cccc(N)c2)cc1 | -5.56% (inactive) | – |
| Nc1ccc(S(=O)(=O)c2ccc(N)cc2)cc1 | 1.49% (inactive) | – |
| COCCn1c(C)cc(C(=O)CSc2n[nH]c(N)n2)c1C | -0.41% (inactive) | – |
| O=c1c2c([N+](=O)[O-])cc([N+](=O)[O-])cc2sn1Cc1ccccc1 | 18.3% (inactive) | – |
| O=C1c2c([N+](=O)[O-])cc([N+](=O)[O-])cc2S(=O)N1Cc1ccccc1 (centres undefined) | 10.1% (inactive) | – |
| COC(=O)c1ccc(NC(=O)CCCCCn2nnc3ccccc3c2=O)cc1 | -0.65% (inactive) | – |
| O=C1CN(C(=O)N[C@@H](Cc2ccccc2)C(=O)N[C@H](Cc2ccccc2)C(=O)O)c2ccccc2N1 | -2.17% (inactive) | – |
| COc1cc(OC)cc(N(C(=O)C2COc3ccccc3O2)C(C(=O)NC2CCCCC2)c2ccc(O)cc2)c1 (centres undefined) | -5.19% (inactive) | – |
| COc1ccccc1NC(=O)Nc1ccccc1C(N)=O | -5.31% (inactive) | – |
| CCOc1ccc(C(=O)N/N=C/c2ccc(-c3ccc(S(=O)(=O)Nc4ncccn4)cc3)o2)cc1 | 0.82% (inactive) | – |
| NC(=O)N/N=C/c1ccc(-c2ccc(S(=O)(=O)Nc3ncccn3)cc2)o1 | -2.88% (inactive) | – |
| CCOC(=O)CC(=O)CSc1ccc2nnc(-c3ccc(F)cc3)n2n1 | 0.81% (inactive) | – |
| CC(C)CCN1CN(S(=O)(=O)c2cccs2)c2nc3ccccc3nc21 | -2.77% (inactive) | – |
| COc1cc(NC(=S)NN2CCN(C)CC2)cc(OC)c1 | -3.9% (inactive) | – |
| N#C/C(=C\C=C\c1ccccc1[N+](=O)[O-])c1nc(-c2ccc3c(c2)OCO3)cs1 | -0.69% (inactive) | – |
| COc1ccc(-c2cc(C(F)(F)F)n3nc(C(=O)NCc4ccco4)cc3n2)cc1 | -2.82% (inactive) | – |
| Cc1ccc(N2C(=O)c3sc4nnc(C)c(=O)n4c3C2=O)cc1 | 0% (inactive) | – |

| Structure (SMILES) | inhibition | inhibition [1] [%] |
| --- | --- | --- |
| CCc1ccc(N2C(=O)c3sc4nnc(C)c(=O)n4c3C2=O)cc1 | -0.68% (inactive) | 5.46 |
| Cc1ccc(S(=O)(=O)N2CCCCC2)cc1NC(=O)c1ccco1 | -2.75% (inactive) | – |
| Cc1ccc(C)c(OCc2cc(C(=O)NC(C)c3cnn(C)c3)no2)c1 (centres undefined) | -5% (inactive) | – |
| CCOC(=O)N1CCC(Nc2c(-c3ccc(C)c(C)c3)c(=O)c2=O)CC1 | -8.18% (inactive) | – |
| COc1ccc(S(=O)(=O)Nc2cccc3c2O[C@H](CN(C)C(=O)Nc2ccc(C(F)(F)F)cc2)[C@@H](C)CN([C@H](C)CO)C3=O)cc1 | -2.11% (inactive) | – |
| O=C(CCN1C(=O)/C(=C/c2ccco2)SC1=S)Nc1ccc(C(=O)O)c(O)c1 | 48.7% (inactive) | – |
| O=C(CN1C(=O)S/C(=C\c2cccs2)C1=O)Nc1ccc(O)cc1C(=O)O | 14.3% (inactive) | – |
| O=C(CN1C(=O)S/C(=C\c2cccs2)C1=O)Nc1ccc(C(=O)O)c(O)c1 | 15% (inactive) | – |
| O=C(CN1C(=O)S/C(=C\c2cccs2)C1=O)Nc1ccc(O)c(C(=O)O)c1 | 8.14% (inactive) | – |
| Cc1ccc(/C=C2\SC(=S)N(CCC(=O)NNC(=O)c3ccc(O)cc3)C2=O)cc1 | -0.88% (inactive) | – |
| O=C(CN1C(=O)/C(=C/c2ccco2)SC1=S)Nc1ccc(C(=O)O)c(O)c1 | 36.5% (inactive) | – |
| O=C(CCCN1C(=O)/C(=C\c2ccccc2)SC1=S)Nc1ccc(O)cc1C(=O)O | 20.6% (inactive) | – |
| O=C(CCCN1C(=O)/C(=C\c2cccs2)SC1=S)Nc1ccc(O)cc1C(=O)O | -9.83% (inactive) | – |
| CC(C)(CNC(=O)c1ccccc1F)CNC(=O)c1ccccc1F | 3.07% (inactive) | – |
| CC(C)OC(=O)N(C)C[C@H]1OCc2cnnn2CCCC(=O)N([C@H](C)CO)C[C@H]1C | -3.41% (inactive) | – |
| COc1ccc(C2=NS(=O)(=O)N(C)C(C(=O)NC3CCCCC3)=C2)cc1OC | -5.5% (inactive) | – |
| O=S(=O)(CCc1nc2ccccc2o1)c1ccc2ccccc2c1 | -2.77% (inactive) | – |
| CC(Sc1nnc(COc2ccc(Cl)cc2)n1Cc1ccccc1)C(=O)O (centres undefined) | 0.73% (inactive) | – |
| CCN(CC)C(=O)C1=C(C)N(CCC2=CCCCC2)C(=O)C(CC(=O)NCC2CCCCC2)C1 (centres undefined) | -0.57% (inactive) | – |
| O=[N+]([O-])c1cc(C(F)(F)F)cc([N+](=O)[O-])c1NN=C1CCCCC1 | -139% (inactive) | – |
| CC1(C)CC(=O)C=C(NCc2ccc(C(=O)O)cc2)C1 | -7.73% (inactive) | – |
| COc1ccc(CN2C(=O)C(C)Nc3ncnc(N4CCOCC4)c32)cc1 (centres undefined) | -5.79% (inactive) | – |

| Structure (SMILES) | inhibition | inhibition [1] [%] |
| --- | --- | --- |
| COc1ccc(S(=O)(=O)N(CCCN2CCOCC2)Cc2cccc3ccccc23)cc1 | 1.67% (inactive) | – |
| CCN(CC)c1ccc(C(=C2C=CC(=[N+](CC)CC)C=C2)c2ccc(S(=O)(=O)O)cc2S(=O)(=O)[O-])cc1 | 1.48% (inactive) | – |
| CCN(CC)c1ccc(C(=C2C=CC(=[N+](CC)CC)C=C2)c2ccc(N(CC)CC)cc2)cc1 | 17% (inactive) | – |
| Cc1ccc2[nH]cc(CCNC(=O)c3ccc4c(c3)OCO4)c2c1 | 1.31% (inactive) | -1.82 |
| O=S(=O)(NCc1nnc2ccccn12)c1ccc(F)cc1 | -3.63% (inactive) | – |
| Cc1sc(N2C(=O)C3C4C=CC(C4)C3C2=O)c(C#N)c1C (centres undefined) | -2.18% (inactive) | – |
| CC(C)[C@H](NC(=O)c1c(F)cccc1F)C(=O)OCC(=O)NNC(=O)c1ccccc1 | -2.88% (inactive) | – |
| CN(C)c1ccc2c(O)cc(=O)n(C)c2c1 | 23.3% (inactive) | – |
| CN(C)c1ccc(Cc2ccc(N(C)C)cc2)cc1 | 4.45% (inactive) | – |
| COc1cc(NC(=O)c2cccs2)c(OC)cc1NC(=O)c1cccs1 | -7.78% (inactive) | – |
| CCC(C)N(C(=O)CSc1nc(C)nc2ccccc12)C1CCS(=O)(=O)C1 (centres undefined) | -9.59% (inactive) | – |
| O=C(c1ccccc1)N1CCN(c2ccc(N3CCOCC3)nn2)CC1 | 0.74% (inactive) | – |
| C[C@H](CO)N1C[C@H](C)[C@H](CN(C)C(=O)Nc2ccccc2)OCc2cnnn2CCCC1=O | 1.65% (inactive) | – |
| O=C1C=C(Nc2cccnc2)c2ccccc2C1=O | 33.2% (inactive) | – |
| O=C1C=C(Nc2ccccc2O)c2ccccc2C1=O | 19% (inactive) | – |
| CSc1nnc(C)c(=O)n1COC(=O)COc1ccc2ccccc2c1 | 3.64% (inactive) | – |
| COc1ccc(-c2c(C#Cc3ccc(N(C)C)cc3)c3ccccc3n2C)cc1 | 6.35% (inactive) | – |
| Cc1nc2c(-c3ccccc3)c(C)nn2c(N)c1-c1ccccc1 | -5.49% (inactive) | – |
| Cc1cc(-c2ccc([N+](=O)[O-])cc2)nc2ccccc12 | 0% (inactive) | – |
| C[C@@]12C(=O)Nc3cc(F)c(F)cc3C(=O)N1[C@H]1c3cc(Cl)ccc3OC[C@@H]1[C@@H]2c1ccccc1 | 2.81% (inactive) | – |
| Cc1cc(C)c2[nH]c(=O)c(C(c3nnnn3Cc3ccc4c(c3)OCO4)N3CCCCC3)cc2c1 (centres undefined) | 9.03% (inactive) | – |

— PubChem BioAssay AID588689 (Southern Research Specialized Biocontainment Screening …, 2011)
